In ChEMBL document CHEMBL4513135, “CO-ADD screening of IQOG CSIS (Spain) compounds” one finds Inhibition data, which are given here for 42 compounds.

The test system of test [1] is Staphylococcus aureus. Conditions: Concentration 32 ug.mL-1, ASSAY_TEST Inhibition of Bacterial Growth, detection method Absorption (OD600), MEDIA CAMHB, plate type 384well, NBS, CORNING #3640, time 18 hr.
The test system of test [2] is Escherichia coli. Conditions: Concentration 32 ug.mL-1, ASSAY_TEST Inhibition of Bacterial Growth, detection method Absorption (OD600), MEDIA CAMHB, plate type 384well, NBS, CORNING #3640, time 18 hr.

Structures are written as SMILES. Values joined by “and” are separate entries in the source; they are usually repeats but may differ in a detail not shown here. Equal values may be shown once. Potency and affinity values are given separately.

Consider `CCOC(=O)c1c(C)nc2nc3c(c(N)c2c1-c1ccc(Cl)cc1)CCCCC3`, for which the Inhibition in test [1] was 2.05%; in test [2], -16.85%.

As for `CC(=O)Oc1ccc(C=C2N=C(c3ccccc3)OC2=O)cc1`, the Inhibition in test [1] was found to be 10.97%; in test [2], 17.49%.

Consider `CCOC(=O)C1=C(C)OC(N)=C(C#N)C1c1ccncc1` (centres undefined), for which the Inhibition in test [1] is 26.79%; in test [2] it was -33.19%.

Consider `CC1Cc2c(Cl)nc3nc4c(c(N)c3c2NC1=O)CCCC4` (centres undefined), for which the Inhibition in test [1] is listed as 46.7%; in test [2], -7.98%.

For the compound `Cn1c(CNNC(=O)c2ccco2)cc2ccccc21`, the Inhibition in test [1] amounted to 1.86%; in test [2] it was 21.64%.

As to `O=C1SC(SCc2ccccc2)=NC1=Cc1cccc(OCc2ccccc2)c1`, the Inhibition is recorded as -1.09% in test [1] and 7.89% in test [2].

As for `O=Cc1c[nH]c2ccccc12` [3-FORMYLINDOLE], the Inhibition in test [1] amounted to 16.72%; in test [2], 17.3%.

For the compound `C#CCN1CCc2nc3nc(N4CCCC4)c(C#N)cc3c(N)c2C1`, the Inhibition in test [1] is listed as 24.32%; in test [2], -2.2%.

On to `C#CCNc1ccc(Cl)nn1`, for which the values for the Inhibition in test [1] and in test [2] were 21.22% and -28.17%, respectively.

As to `N#Cc1cc(C#N)c(N2CCCCC2)nc1Cl`, the Inhibition is recorded as 15.2% in test [1] and 9.21% in test [2].

As for `Cn1cc(/C=C2\NC(=S)NC2=O)c2ccccc21`, the Inhibition in test [1] is on record as 2.93%; in test [2], 3.35%.

For `COc1ccc(C2c3ccc4ccccc4c3OC(=NBr)C2(Br)C#N)cc1OC` (centres undefined), the Inhibition in test [1] is reported as 21.78%; in test [2], -14.95%.

As to `N#Cc1c(N)nc(S)c(C#N)c1-c1ccccc1`, the Inhibition in test [1] stood at 14.03%; in test [2], 9.92%.

For `O=C(O)c1cc2ccccc2[nH]1` [INDOLE-2-CARBOXYLIC ACID], the Inhibition in test [1] is reported as 5.6%; in test [2], 18.03%.

Consider `O=C(Cc1cccc2ccccc12)N/N=C/c1c[nH]c2ccccc12`, for which the Inhibition in test [1] is recorded as 12.36%; in test [2], 15.45%.

On to `N#Cc1c(Cl)nc(NC2CCN(Cc3ccccc3)CC2)c(C#N)c1-c1ccccc1`, for which the Inhibition is reported as -0.92% in test [1] and -18.84% in test [2].

On to `Cc1ccc(C2c3ccc4ccccc4c3Oc3nc4c(c(N)c32)CCCC4)cc1.Cl` (centres undefined), for which the Inhibition in test [1] is -4.06%; in test [2], 12.44%.

As for `N#CC1=C(N)Oc2ccc3ccccc3c2C1c1cccc([N+](=O)[O-])c1` (centres undefined), the Inhibition in test [1] is 31.47%; in test [2], -6.29%.

Consider `Cn1c(CNNC(=O)Cc2cccc3ccccc23)cc2ccccc21`, for which the Inhibition in test [1] was -5.85%; in test [2], -4.9%.

With `NNC(=O)CCc1c[nH]c2ccccc12`, the Inhibition in test [1] stood at 1.93%; in test [2], 6.66%.

As for `Cc1nc2c3c(C)nn(-c4ccccc4)c3ncn2n1`, the values for the Inhibition in test [1] and in test [2] were 11.24% and 12.68%, respectively.

Regarding `C/C(Cc1ccccc1)=N/NC(=O)c1c[nH]c2ccc(O)cc12`, the Inhibition in test [1] was determined as 7.12%; in test [2] it was 8.13%.

Consider `N#Cc1cc(C#N)c(Cl)nc1N`, for which the Inhibition in test [1] is recorded as 11.29%; in test [2], 7.53%.

In the case of `COc1ccc(/C=C2/N=C(c3ccccc3)OC2=O)cc1OC`, the values for the Inhibition in test [1] and in test [2] were -19.31% and -9.68%, respectively.

Regarding `C#CCN(C)c1nc(NCCC2CCN(Cc3ccccc3)CC2)c(C#N)cc1C#N.Cl`, the Inhibition was 16.92% in test [1] and -3.04% in test [2].

Turning to `N#CC1(Br)C(=N)Oc2ccc3ccccc3c2C1c1ccccc1` (centres undefined), the Inhibition in test [1] (32 ug/mL) was 27.29% and 36.87%; in test [2] (32 ug/mL), -8.37% and -7.39%.

On to `C#CCN(C)c1nc(N(C)CC#C)c(C#N)cc1C#N`, for which the Inhibition in test [1] is 20.85%; in test [2], -13.82%.

In the case of `N#Cc1cc(C#N)c(NCCCC2CCN(Cc3ccccc3)CC2)nc1N`, the results for the Inhibition in test [1] and in test [2] were 49.11% and -3.28%, respectively.

Regarding `Cc1ccc(C=C2N=C(c3ccccc3)OC2=O)cc1`, the Inhibition in test [1] is given as 7.55%; in test [2], 3.61%.

With `CCOC(=O)C1=C(C)OC(N)=C(C#N)C1c1ccc(F)cc1` (centres undefined), the Inhibition was 19.76% in test [1] and -10.2% in test [2].

For `Cc1ccc(C2CC2(N)C(=O)O)cc1.Cl` (centres undefined), the values for the Inhibition in test [1] and in test [2] were 8.71% and 6.19%, respectively.

For the compound `N#CC1=C(N)Oc2c(ccc3ccccc23)C1c1ccc(O)cc1` (centres undefined), the Inhibition in test [1] is reported as 21.57%; in test [2], -18.15%.

Consider `C#CCN(C)c1cc(Cl)nc(N)n1`, for which the Inhibition in test [1] is listed as 26.35%; in test [2], -8.33%.

As for `CCOC(=O)C1=C(C)Oc2nc3c(c(N)c2C1c1ccccc1OC)CCC3` (centres undefined), the Inhibition is 12.13% in test [1] and 5.78% in test [2].

Take `COc1ccc(C2c3ccc4ccccc4c3OC(=NBr)C2(Br)C#N)cc1` (centres undefined): the Inhibition is recorded as 25.41% in test [1] and -8.93% in test [2].

In the case of `CN(C)c1ccc(C(=NNC(=O)c2cc3ccccc3[nH]2)c2ccc(N(C)C)cc2)cc1`, the Inhibition in test [1] was -9.28%; in test [2] it was -3.28%.

As for `COc1cccc(C2c3c(nc4c(c3N)CCCC4)Oc3ccc4ccccc4c32)c1` (centres undefined), the Inhibition is given as 4.84% in test [1] and -1.02% in test [2].

With `COC(=O)C(=Cc1ccccc1)NC(=O)c1ccccc1`, the figures for the Inhibition in test [1] and in test [2] were 11.82% and 6.08%, respectively.

Regarding `Nc1c2c(nc3c1C(c1ccc(O)cc1)c1c(ccc4ccccc14)O3)CCCC2` (centres undefined), the figures for the Inhibition in test [1] and in test [2] were 9.54% and 9.35%, respectively.

Regarding `O=C(NNC(Cc1ccccc1)Cc1ccccc1)c1cc2ccccc2[nH]1`, the Inhibition in test [1] is -3.72%; in test [2], -3.49%.

In the case of `N#Cc1c(N)nc(N2CCC(Cc3ccccc3)CC2)c(C#N)c1-c1ccccc1`, the results for the Inhibition in test [1] and in test [2] were 8.01% and -15.68%, respectively.

Regarding `COc1ccccc1[C@H]1c2c(ccc3ccccc23)O/C(=N\Br)[C@@]1(Br)C#N`, the Inhibition stood at 33.19% in test [1] and 14.2% in test [2].

For orientation: Inhibition means the change of the read-out against control, counted positive when it falls.
